{"source": "PubChem BioAssay (NCI)", "note": "About 83,000 compounds went through this panel and 20% of them were active in at least one assay; those are over-represented in the sample as a whole.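 Note: values are percent growth. 100 is the growth of untreated cells, values between 100 and 0 indicate rising inhibition; between -100 and 0 indicates cell death.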 A number with no mark means an inactive call. Activity calls are given as the source filed them. Rule for the calls: active = growth percent below 10; inactive = the rest."}
{"system": "HL-60(TB) leukemia", "experiment": "NCI-60 one-dose screen, 48 h (100 = growth as untreated, 0 = no growth, -100 = all killed)", "conditions": "10 µM unless noted"}
{"molecule": "O=C1/C(=C\\c2cn(-c3nc(N4CCOCC4)nc(N4CCOCC4)n3)c3ccccc23)c2ccccc2N1c1c(Cl)cccc1Cl", "growth": "64.7%"}
{"molecule": "COc1ccc(C2=NN(C(=O)COc3ccc(Cl)cc3)C(O)(c3cc(F)c(Cl)cc3Cl)C2)cc1", "note": "(stereo not given)", "growth": "95%"}
{"molecule": "COc1ccc(/C=C2\\Oc3cc(C)c(Cl)cc3C2=O)cc1OC", "growth": "100%"}
{"molecule": "Oc1cc(Nc2ccnc3cc(Cl)ccc23)c2ncccc2c1", "growth": "93.1%"}
{"molecule": "COC(=O)C(N)CSC(c1ccccc1)(c1ccccc1)c1ccccc1", "note": "(stereo not given)", "growth": "-28.7% (active)"}
{"molecule": "O=C1c2cccc(NCCN=Cc3cc(O)ccc3O)c2C(=O)c2c(NCCN=Cc3cc(O)ccc3O)cccc21", "growth": "-72.5% (active)"}
{"molecule": "CCN1C(=O)N(CC)C2C1NN=c1s/c(=C\\c3ccc(OC)cc3)c(=O)n12", "note": "(stereo not given)", "growth": "-45.9% (active)"}
{"molecule": "O=C1c2cc3c(cc2-c2c1c1ccc(F)cc1c(=O)n2C[C@H](O)[C@@H](O)[C@H](O)CO)OCO3", "growth": "-3.71% (active)"}
{"molecule": "COc1cc(/C=N/NC(=O)c2ccccc2Nc2ccnc(C(F)(F)F)c2)ccc1O", "growth": "14%"}
{"molecule": "CC(=O)Oc1ccc(/C=N/NC(N)=S)nc1", "growth": "64.3%"}
{"molecule": "NCCCNc1nc2ccccc2c2c(=O)c3cc(F)cc(F)c3sc12", "growth": "61.2%"}
{"molecule": "CS(=O)(=O)c1ccc(N/N=C/c2c(-c3ccc(S(C)(=O)=O)cc3)[nH]c3ccc(F)cc23)cc1", "growth": "-14.6% (active)"}
{"molecule": "CN1CCN(CCCOc2ccc3nc(Nc4ccc(F)c(F)c4)ccc3c2)CC1", "growth": "46.8%"}
{"molecule": "COc1ccc2c(c1)c(CC(=O)NCCOCCOCC(=O)Nc1ccc(OC)c(C(N)=O)c1O)c(C)n2C(=O)c1ccc(Cl)cc1", "growth": "107%"}
{"molecule": "O=C(NCc1ccccc1)c1cccc([N+](=O)[O-])c1", "growth": "101%"}
{"molecule": "CN(C)c1ccc(-c2ccc(-c3ccc(C(=N)N)cn3)o2)cc1", "growth": "-67.3% (active)"}
{"molecule": "O=C(CCCSc1nc(-c2ccc(Cl)cc2)cc(-c2ccc(Cl)cc2)n1)NO", "growth": "-25.4% (active)"}
{"molecule": "Cn1cc(-c2csc(-c3cn(C(=O)OC(C)(C)C)c4ccccc34)n2)c2cccnc21", "growth": "65.8%"}
{"molecule": "O=[N+]([O-])c1cc(-c2ccccc2)c(O)c([N+](=O)[O-])c1", "growth": "57.1%"}
{"molecule": "Cc1ccc(C)c2c1sc1nc(N3CCOCC3)c(C#N)c(=O)n12", "growth": "93.4%"}
{"molecule": "N#Cc1nc(-c2ccccc2)oc1S(=O)(=O)NCC(c1ccc(Cl)cc1)N1CCCCC1", "note": "(stereo not given)", "growth": "8.18% (active)"}
{"molecule": "COc1cccc2nc3n(c12)C(c1c(F)cccc1F)SC3", "note": "(stereo not given)", "growth": "70.3%"}
{"molecule": "O=C(OC1CCCC1)c1ccccc1Cl", "growth": "99.2%"}
{"molecule": "N#Cc1c(-c2ccccc2)cc(-c2ccccc2)n(CC(=O)NO)c1=O", "growth": "-56.3% (active)"}
{"molecule": "Oc1ccc(/C=C/c2ccccc2)cc1", "growth": "34.1%"}
{"molecule": "Oc1ccc2c(=S)cc(-c3ccc(Br)cc3)oc2c1O", "growth": "-22% (active)"}
{"molecule": "CCCCCCCCCC1=NC(C)(C)CN1C(C)(C)CO", "growth": "-20.8% (active)"}
{"molecule": "O=S(=O)(Nc1ccc(Cl)c(F)c1)c1ccc(-c2cnc(C3CC3)o2)cc1", "growth": "0.942% (active)"}
{"molecule": "O=C(Nc1ccncc1)C(=O)c1cn(S(=O)(=O)c2cccc(Cl)c2)c2ccccc12", "growth": "41.8%"}
{"molecule": "COc1ccc(C2=Nn3c(nnc3-c3cc(Cl)cc(Cl)c3Cl)SC2)cc1", "growth": "-32% (active)"}
{"molecule": "COc1ccc(/C=C2\\C=C(c3ccccc3)N(CCc3ccccc3)C2=O)cc1OC", "growth": "19.6%"}
{"molecule": "O=C1c2ccccc2-c2c1c1cccnc1c(=O)n2C[C@H](O)CO", "growth": "48.8%"}
{"molecule": "O=C(NO)c1ccc(Cn2c(=O)n(-c3ccccc3F)c(=O)c3ccccc32)cc1", "growth": "-1.46% (active)"}
{"molecule": "Nc1c(C(=O)Nc2ccccc2F)sc2nc3c(cc12)C(=O)CCC3", "growth": "33.9%"}
{"molecule": "N#C/C(=N\\Nc1ccccc1)C(=O)Nc1cc(-c2ccccc2)nn1-c1ccccc1", "growth": "35.4%"}
{"molecule": "COc1ccc(/C=N/NC(=O)c2cnn3c2NC(c2ccccc2)C3)cc1OC", "note": "(stereo not given)", "growth": "36.4%"}
{"molecule": "CCn1cc(C(=O)NNC(=S)Nc2ccc(C)cc2)c(=O)c2ccc(C)nc21", "growth": "94.5%"}
{"molecule": "CNC(=O)N/N=C/c1ccc([N+](=O)[O-])o1", "growth": "66.4%"}
{"molecule": "COc1ccc(-c2cn(Cc3cc4ccccc4s3)nn2)cc1OCCN1CCCCC1", "growth": "77%"}
{"molecule": "O=C(Nc1nc(-c2ccccc2)nc2c1sc(=S)n2-c1ccccc1)C(F)(F)F", "growth": "94.5%"}
